# In PubChem BioAssay (EPA / NIEHS):
# Inconclusive results are not listed. Calls of active or inactive are those of the source. Rule for the calls, unless noted: active = hit-call score of the fitted dose curve at least 0.9, where 1 is the maximum; inactive = score below 0.9.
# Experiment: IUF_NPC2-5_cytotoxicity_120hr: Cytotoxicity Assessment at 120 hours in the Leibniz Research Institute for Environmental Medicine (IUF) Neural Progenitor Cell Migration and Differentiation Assay (NPC2-5) (AID 2284307; active = hit-call score of the fitted dose curve at least 0.9, where 1 is the maximum)
# Method in brief: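 Membrane-integrity loss is quantified by LDH in supernatant after five days of exposure of migrating, differentiating human fetal NPC spheres; seven serially diluted concentrations are tested with DMSO kept at or below 0.1%.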
row,Compound,outcome
1,C[n+]1ccc(-c2cc[n+](C)cc2)cc1,inactive
2,C/C(=C/C=C/[C@@H](C)C(=O)O)[C@H]1CN[C@H](C(=O)O)[C@H]1CC(=O)O,inactive
3,CP(=O)(O)CCC(N)C(=O)O (stereo not drawn),inactive
4,[O-][Cl+3]([O-])([O-])O,inactive
5,CCOP(=S)(OCC)SCS(=O)C(C)(C)C (stereo not drawn),inactive
6,C[n+]1ccc(-c2ccccc2)cc1,inactive
7,Cn1nc(C(F)(F)F)c(CS(=O)(=O)C2=NOC(C)(C)C2)c1OC(F)F,inactive
8,CC1(C)C(C=C(Cl)c2ccc(Cl)cc2)C1C(=O)OC(C#N)c1ccc(F)c(Oc2ccccc2)c1 (stereo not drawn),inactive
9,CCOP(=O)(Oc1cnc(C(C)(C)C)nc1)OC(C)C (stereo not drawn),inactive
10,CC1(C)[C@H](C=C(Cl)Cl)[C@H]1C(=O)OCc1c(F)c(F)cc(F)c1F,inactive
11,CC(=O)[O-].CC(=O)[O-].O.O.O.[Pb+2],inactive
12,CC1(C)C(C=C(Cl)Cl)C1C(=O)O[C@H](C#N)c1cccc(Oc2ccccc2)c1 (stereo partly drawn),inactive
13,CCOP(=O)(OCC)OC(Cl)C(Cl)(Cl)Cl (stereo not drawn),inactive
14,CCOP(=O)(OCC)SCSC(C)(C)C,inactive
15,CC1(C)[C@@H](C=C(Cl)Cl)[C@@H]1C(=O)O[C@@H](C#N)c1ccc(F)c(Oc2ccccc2)c1,inactive
16,COP(=O)(OC)SCN1C(=O)c2ccccc2C1=O,inactive
17,CC(=O)[O-].[Tl+],inactive

# Experiment: IUF_NPC2-5_cell_number_120hr: Cell Number Assessment at 120 hours in the Leibniz Research Institute for Environmental Medicine (IUF) Neural Progenitor Cell Migration and Differentiation Assay (NPC2-5) (AID 2284308);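 note: count of Hoechst-stained nuclei in migration zone around plated human neural progenitor spheres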
# Method in brief: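 Seven-point serial dilutions plus solvent control were applied to plated 0.3 mm hNPC spheres at differentiation start, with medium half-replaced at day 3. Nuclei positive for Hoechst in the migration zone were enumerated at 120 h.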
Compound,outcome,AC50
C[n+]1ccc(-c2cc[n+](C)cc2)cc1,inactive,
C/C(=C/C=C/[C@@H](C)C(=O)O)[C@H]1CN[C@H](C(=O)O)[C@H]1CC(=O)O,inactive,
CP(=O)(O)CCC(N)C(=O)O (stereo not drawn),inactive,
[O-][Cl+3]([O-])([O-])O,inactive,
CCOP(=S)(OCC)SCS(=O)C(C)(C)C (stereo not drawn),inactive,
C[n+]1ccc(-c2ccccc2)cc1,inactive,
Cn1nc(C(F)(F)F)c(CS(=O)(=O)C2=NOC(C)(C)C2)c1OC(F)F,inactive,
CC1(C)C(C=C(Cl)c2ccc(Cl)cc2)C1C(=O)OC(C#N)c1ccc(F)c(Oc2ccccc2)c1 (stereo not drawn),inactive,
CCOP(=O)(Oc1cnc(C(C)(C)C)nc1)OC(C)C (stereo not drawn),inactive,
CC1(C)[C@H](C=C(Cl)Cl)[C@H]1C(=O)OCc1c(F)c(F)cc(F)c1F,inactive,
CC(=O)[O-].CC(=O)[O-].O.O.O.[Pb+2],inactive,
CC1(C)C(C=C(Cl)Cl)C1C(=O)O[C@H](C#N)c1cccc(Oc2ccccc2)c1 (stereo partly drawn),inactive,
CCOP(=O)(OCC)OC(Cl)C(Cl)(Cl)Cl (stereo not drawn),,36 µM (active)
CCOP(=O)(OCC)SCSC(C)(C)C,inactive,
CC1(C)[C@@H](C=C(Cl)Cl)[C@@H]1C(=O)O[C@@H](C#N)c1ccc(F)c(Oc2ccccc2)c1,inactive,
COP(=O)(OC)SCN1C(=O)c2ccccc2C1=O,inactive,
CC(=O)[O-].[Tl+],,35.4 µM (active)

# Experiment: IUF_NPC2-5_viability_120hr: Viability Assessment at 120 hours in the Leibniz Research Institute for Environmental Medicine (IUF) Neural Progenitor Cell Migration and Differentiation Assay (NPC2-5) (AID 2284312)
# Method in brief: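 Human fetal neural progenitor spheres (0.3 mm) plated on poly-D-lysine/laminin in N2 differentiation medium, exposed 120 h with half-medium refresh at day 3. Viability by alamar blue resazurin fluorescence; 7 concentrations, DMSO max 0.1%.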
Compound,outcome,AC50
C[n+]1ccc(-c2cc[n+](C)cc2)cc1,inactive,
C/C(=C/C=C/[C@@H](C)C(=O)O)[C@H]1CN[C@H](C(=O)O)[C@H]1CC(=O)O,inactive,
CP(=O)(O)CCC(N)C(=O)O (stereo not drawn),inactive,
[O-][Cl+3]([O-])([O-])O,inactive,
CCOP(=S)(OCC)SCS(=O)C(C)(C)C (stereo not drawn),inactive,
C[n+]1ccc(-c2ccccc2)cc1,inactive,
Cn1nc(C(F)(F)F)c(CS(=O)(=O)C2=NOC(C)(C)C2)c1OC(F)F,inactive,
CC1(C)C(C=C(Cl)c2ccc(Cl)cc2)C1C(=O)OC(C#N)c1ccc(F)c(Oc2ccccc2)c1 (stereo not drawn),inactive,
CCOP(=O)(Oc1cnc(C(C)(C)C)nc1)OC(C)C (stereo not drawn),inactive,
CC1(C)[C@H](C=C(Cl)Cl)[C@H]1C(=O)OCc1c(F)c(F)cc(F)c1F,inactive,
CC(=O)[O-].CC(=O)[O-].O.O.O.[Pb+2],inactive,
CC1(C)C(C=C(Cl)Cl)C1C(=O)O[C@H](C#N)c1cccc(Oc2ccccc2)c1 (stereo partly drawn),inactive,
CCOP(=O)(OCC)OC(Cl)C(Cl)(Cl)Cl (stereo not drawn),inactive,
CCOP(=O)(OCC)SCSC(C)(C)C,inactive,
CC1(C)[C@@H](C=C(Cl)Cl)[C@@H]1C(=O)O[C@@H](C#N)c1ccc(F)c(Oc2ccccc2)c1,inactive,
COP(=O)(OC)SCN1C(=O)c2ccccc2C1=O,inactive,
CC(=O)[O-].[Tl+],,21.6 µM (active)

# Experiment: CCTE_Mundy_HCI_iCellGluta_NOG_NeuriteLength: CCTE's Neurite Outgrowth Assay in iCellGluta cells for Neurite Length, Mundy Lab (AID 2284318; active = hit-call score of the fitted dose curve at least 0.9, where 1 is the maximum)
# Method in brief: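 Automated high-content imaging of betaIII-tubulin (Alexa Fluor-488) and Hoechst-stained cells gave neurite length, normalized to the DMSO baseline.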
Compound,outcome,AC50
CCOP(=S)(OCC)SCS(=O)C(C)(C)C (stereo not drawn),inactive,
C#CCN(C)[C@H](C)Cc1ccccc1,inactive,
Cn1nc(C(F)(F)F)c(CS(=O)(=O)C2=NOC(C)(C)C2)c1OC(F)F,,50 µM (active)
CC1(C)C(C=C(Cl)c2ccc(Cl)cc2)C1C(=O)OC(C#N)c1ccc(F)c(Oc2ccccc2)c1 (stereo not drawn),,67.3 µM (active)
CCOP(=O)(Oc1cnc(C(C)(C)C)nc1)OC(C)C (stereo not drawn),,28.8 µM (active)
CC1(C)[C@H](C=C(Cl)Cl)[C@H]1C(=O)OCc1c(F)c(F)cc(F)c1F,,18.1 µM (active)
CC1(C)C(C=C(Cl)Cl)C1C(=O)O[C@H](C#N)c1cccc(Oc2ccccc2)c1 (stereo partly drawn),inactive,
CCOP(=O)(OCC)OC(Cl)C(Cl)(Cl)Cl (stereo not drawn),inactive,
CCOP(=O)(OCC)SCSC(C)(C)C,,9.83 µM (active)
CC1(C)[C@@H](C=C(Cl)Cl)[C@@H]1C(=O)O[C@@H](C#N)c1ccc(F)c(Oc2ccccc2)c1,inactive,
COP(=O)(OC)SCN1C(=O)c2ccccc2C1=O,,50.5 µM (active)
CC(=O)[O-].[Tl+],,2.79 µM (active)
